Results on 29 compounds are retold here after PubChem BioAssay (Tox21).

Inconclusive results are not listed. Values without a mark were called inactive. Active and inactive are the calls of the source. Unless noted, the call rests on the fitted dose curve; in most records, active means well fitted curve in the direction sought with a large enough effect in the repeat runs; inconclusive means weak or mixed curves; inactive means no such curve, though single readings can be large; an effect the other way counts as inactive or inconclusive.

Experiment [1] can be described thus: qHTS assay to identify aromatase inhibitors - cell viability counter screen (AID 743084).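 Further: cells stimulated with testosterone during compound exposure; nearly all actives have a fitted effect of over 55% in size.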 Further: potency means the concentration at half of the fitted maximal effect.
Experiment [2] addresses Aryl hydrocarbon receptor (Homo sapiens) (UniProt P35869). The experiment can be described thus: qHTS assay to identify small molecule that activate the aryl hydrocarbon receptor (AhR) signaling pathway (AID 743085). Further: nearly all actives have a fitted effect of over 15% in size. Further: potency means the concentration at half of the fitted maximal effect.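 On activation: HG2L7.5c1 human HepG2 liver cells with stably integrated DRE-driven firefly reporter; series mostly up to about 70 µM.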 In a few lines: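 Cell line HG2L7.5c1 (human hepatoma, 20× DRE-luc). Plated, 5 h 37C, compound/DMSO added, 24 h 37C. CellTiter-Fluor 30 min 37C → fluorescence; then ONE-Glo 30 min RT → luminescence.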
In general terms: qHTS replaces the single test concentration by a dilution series.

A short description of experiment [3]: qHTS assay to identify small molecule that activate the aryl hydrocarbon receptor (AhR) signaling pathway - cell viability counter screen (AID 743086). Further: nearly all actives have a fitted effect of over 45% in size. Further: potency means the concentration at half of the fitted maximal effect. In a few lines:
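Cytotoxicity counter screen: CellTiter-Fluor signal (30 min, 37 C) in 4000 HepG2 cells/well carrying the DRE-luciferase reporter, following 24 h compound exposure at 37 C.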

Experiment [4] can be described thus: qHTS assay to identify small molecule phospholipidosis (PLD) inducers (AID 1259344; active means well fitted curve in the direction sought with a large enough effect; an effect the other way counts as inactive or inconclusive). In a few lines: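 Accumulated phospholipid, stained red by LipidTOX during 24 h compound treatment of HepG2 cells at 37 C, is quantified from images as pit number and intensity, normalised per cell using Hoechst-stained nuclei.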
The target in experiment [5] is Peroxisome proliferator-activated receptor gamma (Homo sapiens) (UniProt P37231). Briefly: qHTS assay to identify small molecule agonists of the peroxisome proliferator-activated receptor gamma (PPARg) signaling pathway (AID 743094; active means well fitted activation curve with a large enough effect in the signal ratio in the repeat runs, not every such curve was filed as active; the % refers to the signal ratio). In short, it runs like this: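 Agonist activity was taken from a beta-lactamase reporter (FRET substrate, 1 h at room temperature) in HEK293H cells carrying a PPARg UAS-bla construct. Compounds in DMSO were incubated 17 h at 37C after a 5 h cell pre-incubation.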

Experiment [6] concerns the target Nuclear receptor subfamily 1 group I member 2 (Homo sapiens) (UniProt O75469). Briefly: Human pregnane X receptor (PXR) activation by small molecules, qHTS assay (AID 1346985). Further: nearly all actives have a fitted effect of over 40% in size. In a few lines: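 DPX-2 cells (HepG2 co-transfected with a PXR response element and a CYP3A4-promoter luciferase construct) were seeded at 2,000 per well, rested 5 hr at 37C, then exposed to DMSO-dissolved compounds for 24 hr. Activation was read as luciferase luminescence.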

Experiment [7] shares this target. Briefly: CYP3A4 induction through human pregnane X receptor (PXR) by small molecules, qHTS assay (AID 1346984). Further: nearly all actives have a fitted effect of over 40% in size. In a few lines: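 Read-out is luminescence after One-Glo addition, following a 3 hr, 37C incubation with Luciferin-IPA CYP3A4 substrate (3uM final). Before that, compounds were on DPX-2 cells (HepG2 co-transfected with PXR element plus CYP3A4-promoter luciferase) for 24 hr at 37C.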
On the % scale 0 is the no-effect control and ±100 the full control effect.

Chain of Peroxisome proliferator-activated receptor gamma (Homo sapiens) (P37231 whole entry, looked up): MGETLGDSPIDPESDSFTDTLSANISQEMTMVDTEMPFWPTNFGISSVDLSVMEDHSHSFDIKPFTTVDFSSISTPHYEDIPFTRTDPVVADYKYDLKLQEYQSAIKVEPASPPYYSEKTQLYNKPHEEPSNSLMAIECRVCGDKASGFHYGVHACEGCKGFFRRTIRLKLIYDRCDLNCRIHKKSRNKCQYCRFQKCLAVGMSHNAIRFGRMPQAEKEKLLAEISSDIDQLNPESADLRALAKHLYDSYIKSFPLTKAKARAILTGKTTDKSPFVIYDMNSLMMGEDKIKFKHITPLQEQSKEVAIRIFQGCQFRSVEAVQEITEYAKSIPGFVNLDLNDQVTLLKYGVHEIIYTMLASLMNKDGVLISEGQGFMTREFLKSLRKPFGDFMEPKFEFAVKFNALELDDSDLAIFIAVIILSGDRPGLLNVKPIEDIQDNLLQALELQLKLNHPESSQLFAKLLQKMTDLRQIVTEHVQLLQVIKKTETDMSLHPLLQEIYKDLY
Chain of Aryl hydrocarbon receptor (Homo sapiens) (P35869 whole entry, looked up): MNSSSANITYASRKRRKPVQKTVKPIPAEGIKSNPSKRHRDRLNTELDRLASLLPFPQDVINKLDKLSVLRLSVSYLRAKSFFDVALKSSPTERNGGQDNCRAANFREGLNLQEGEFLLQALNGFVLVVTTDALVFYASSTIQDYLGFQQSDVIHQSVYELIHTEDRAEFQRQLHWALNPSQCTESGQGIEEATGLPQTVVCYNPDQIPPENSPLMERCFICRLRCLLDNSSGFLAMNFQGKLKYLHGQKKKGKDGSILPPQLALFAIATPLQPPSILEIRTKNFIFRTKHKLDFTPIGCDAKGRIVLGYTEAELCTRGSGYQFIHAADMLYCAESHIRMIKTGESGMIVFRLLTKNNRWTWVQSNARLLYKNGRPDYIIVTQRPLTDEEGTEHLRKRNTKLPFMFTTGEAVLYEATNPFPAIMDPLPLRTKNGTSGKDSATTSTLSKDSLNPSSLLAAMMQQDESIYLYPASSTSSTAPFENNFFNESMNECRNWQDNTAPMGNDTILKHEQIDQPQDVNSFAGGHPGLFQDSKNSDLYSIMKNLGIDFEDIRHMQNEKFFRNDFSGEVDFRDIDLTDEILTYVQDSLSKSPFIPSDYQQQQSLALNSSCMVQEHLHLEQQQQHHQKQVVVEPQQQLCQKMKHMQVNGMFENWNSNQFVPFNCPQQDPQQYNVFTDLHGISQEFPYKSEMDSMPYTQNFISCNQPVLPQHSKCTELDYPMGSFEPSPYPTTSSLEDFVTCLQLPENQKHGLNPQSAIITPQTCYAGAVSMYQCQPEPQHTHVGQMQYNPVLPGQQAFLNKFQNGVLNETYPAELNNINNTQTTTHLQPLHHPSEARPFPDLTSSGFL

Take `COC(=O)CCC(=O)CN`: the Potency entry in experiment [1], in experiment [2], in experiment [3] and in experiment [4] was “inactive” throughout.

Turning to `CC(=O)O[C@H]1C[C@@]2(C)[C@@H](C[C@@H](O)[C@H]3[C@@]4(C)CC[C@@H](O)[C@@H](C)[C@@H]4CC[C@@]32C)/C1=C(\CCC=C(C)C)C(=O)O`, the Potency result in experiment [1], in experiment [2], in experiment [3], in experiment [5], in experiment [4] and in experiment [6] was “inactive” each time.

As for `CO[C@H]1C[C@H](O[C@H]2[C@H](C)O[C@@H](O[C@@H]3/C(C)=C/C[C@@H]4C[C@@H](C[C@]5(C=C[C@H](C)[C@@H](C6CCCCC6)O5)O4)OC(=O)[C@@H]4C=C(C)[C@@H](O)[C@H]5OC/C(=C\C=C\[C@@H]3C)[C@]54O)C[C@@H]2OC)O[C@@H](C)[C@@H]1O`, the Potency result in experiment [1], in experiment [2], in experiment [3] and in experiment [4] was “inactive” in each case.

Take `NC(=O)C[C@@H](N)C(=O)O`: the Potency result in experiment [1], in experiment [2] and in experiment [4] was “inactive” each time.

`CCN(CC)c1ccc(C(=C2C=CC(=[N+](CC)CC)C=C2)c2ccccc2)cc1`: the results for the Potency in experiment [1] and in experiment [3] were 7.5 µM (active) and 5.96 µM (active), respectively. Further, the Potency result in experiment [2] and in experiment [4] was “inactive” in each case.

With `Cc1ccccc1CNc1ncnc2c1ncn2[C@@H]1O[C@H](CO)[C@@H](O)[C@H]1O`, the Potency entry in experiment [1], in experiment [2], in experiment [3] and in experiment [4] was “inactive” each time.

With `CC(C(=O)O)c1ccc(C2CCCCC2)c2ccccc12` (stereo not drawn), the Potency entry in experiment [1], in experiment [2] and in experiment [3] was “inactive” each time. The PLD induction in experiment [4] is 0.703% [at 7.66 µM].

As to `CC(C)CN(C[C@@H](O)[C@H](Cc1ccccc1)NC(=O)O[C@H]1CO[C@H]2OCC[C@H]21)S(=O)(=O)c1ccc(N)cc1`, the Potency result in experiment [1], in experiment [2], in experiment [3] and in experiment [4] was “inactive” in each case.

With `CCC(=O)NS(=O)(=O)c1ccc(-c2c(-c3ccccc3)noc2C)cc1`, the Potency entry in experiment [1], in experiment [2], in experiment [3] and in experiment [4] was “inactive” throughout.

With `C#CCOc1ccc2c(C)cc(=O)oc2c1`, the Potency result in experiment [1], in experiment [3], in experiment [5], in experiment [4] and in experiment [7] was “inactive” in each case.

Take `CCCCC(F)(F)[C@@]1(O)CC[C@H]2[C@@H](CC(=O)[C@@H]2CCCCCCC(=O)O)O1`: the Potency entry in experiment [1], in experiment [2], in experiment [3] and in experiment [4] was “inactive” each time.

Take `CC[C@@H]1/C=C(\C)C[C@H](C)C[C@H](OC)[C@H]2O[C@@](O)(C(=O)C(=O)N3CCCC[C@H]3C(=O)O[C@H](/C(C)=C/[C@@H]3CC[C@@H](Cl)[C@H](OC)C3)[C@H](C)[C@@H](O)CC1=O)[C@H](C)C[C@@H]2OC`: the Potency result in experiment [1], in experiment [2], in experiment [3], in experiment [5], in experiment [4] and in experiment [6] was “inactive” in each case.

With `C#C[C@]1(O)CC[C@H]2[C@@H]3CCC4=CCCC[C@@H]4[C@H]3C(=C)C[C@@]21CC`, the Potency result in experiment [1], in experiment [2], in experiment [3], in experiment [5], in experiment [4] and in experiment [7] was “inactive” throughout.

On to `CC(NNC(=O)c1ccccc1)c1ccccc1` (stereo not drawn), for which the Potency result in experiment [1], in experiment [3], in experiment [5], in experiment [4] and in experiment [7] was “inactive” in each case. Besides, in experiment [2], the Potency was 11.9 µM (active).

On to `O.O=C([O-])CC([S-])C(=O)[O-].[Au+].[Na+].[Na+]` (stereo not drawn), for which the Potency entry in experiment [1], in experiment [2] and in experiment [4] was “inactive” throughout.

Take `C/C=C1\NC(=O)[C@H]2CSSCC/C=C/[C@H](CC(=O)N[C@H](C(C)C)C(=O)N2)OC(=O)C(C(C)C)NC1=O` (stereo partly drawn): the values for the Potency in experiment [1] and in experiment [3] were 13.3 µM (active) and 15 µM (active), respectively. Besides, the Potency result in experiment [2] and in experiment [4] was “inactive” in each case.

Take `CC1(C)C2CC[C@]3(C)[C@H](C(=O)C=C4[C@@H]5C[C@@](C)(C(=O)O)CC[C@]5(C)CC[C@]43C)[C@@]2(C)CC[C@@H]1O[C@H]1O[C@H](C(=O)O)[C@@H](O)[C@H](O)[C@H]1O[C@@H]1O[C@H](C(=O)O)[C@@H](O)[C@H](O)[C@H]1O` (stereo partly drawn): the Potency entry in experiment [1], in experiment [2] and in experiment [3] was “inactive” each time. Further, the PLD induction in experiment [4] is 0.435% [at 7.66 µM].

`Cc1cccc(C)c1Nc1ncccc1C(=O)O`: the Potency result in experiment [1], in experiment [5], in experiment [4] and in experiment [7] was “inactive” each time. The Potency in experiment [2] is 29.8 µM (active).

As for `NCCC[C@H](N)C(=O)O`, the Potency entry in experiment [1], in experiment [2], in experiment [3], in experiment [5] and in experiment [4] was “inactive” throughout.

Regarding `CCCC(=O)N1CCCN(c2nc(N)c3cc(OC)c(OC)cc3n2)CC1`, the Potency result in experiment [1], in experiment [3] and in experiment [4] was “inactive” each time. Also, the Potency in experiment [2] is 5.31 µM (active).

Take `C#CCC(Cc1cnc2nc(N)nc(N)c2n1)c1ccc(C(=O)N[C@@H](CCC(=O)O)C(=O)O)cc1` (stereo partly drawn): the Potency entry in experiment [1], in experiment [2] and in experiment [3] was “inactive” throughout. For the same compound, in experiment [4], the PLD induction is 6.01% [at 0.306 µM].

With `OCC(O)COc1ccc(Cl)cc1` (stereo not drawn), the Potency result in experiment [1], in experiment [2], in experiment [3], in experiment [5] and in experiment [4] was “inactive” each time.

For `Cn1nnnc1SCC1=C(C(=O)O)N2C(=O)[C@@H](NC(=O)[C@H](OC=O)c3ccccc3)[C@H]2SC1`, the Potency result in experiment [1], in experiment [2], in experiment [3], in experiment [5] and in experiment [4] was “inactive” in each case.

Turning to `CCOC(=O)[C@H](CCc1ccccc1)N[C@H]1CCCN2CCC[C@@H](C(=O)O)N2C1=O`, the Potency entry in experiment [1], in experiment [2], in experiment [3], in experiment [5] and in experiment [4] was “inactive” throughout.

Regarding `N[C@H](CCC(=O)O)C(=O)O`, the Potency result in experiment [1], in experiment [2], in experiment [3] and in experiment [5] was “inactive” throughout. Moreover, in experiment [4], the PLD induction was 0.563% [at 7.66 µM].

On to `CS(=O)(=O)NC(=O)CCC/C=C\C[C@H]1C(=O)C[C@@H](O)[C@@H]1/C=C/[C@H](O)COc1ccccc1`, for which the Potency result in experiment [1], in experiment [2], in experiment [3], in experiment [5] and in experiment [4] was “inactive” each time.

As for `Cn1cc(NC(=O)c2cc(NC(=O)c3cc(NC=O)cn3C)cn2C)cc1C(=O)NCCC(=N)N`, the Potency entry in experiment [1], in experiment [2], in experiment [3], in experiment [5] and in experiment [4] was “inactive” throughout.

Take `O=C1O[C@H]2[C@H](O)[C@@H]1OC(O)[C@H]2O` (stereo partly drawn): the Potency entry in experiment [1], in experiment [2], in experiment [3], in experiment [5] and in experiment [4] was “inactive” in each case.

In the case of `CO/N=C(\C(=O)N[C@@H]1C(=O)N2C(C(=O)OCOC(=O)C(C)(C)C)=C(/C=C\c3scnc3C)CS[C@H]12)c1csc(N)n1`, the Potency entry in experiment [1], in experiment [2], in experiment [3] and in experiment [5] was “inactive” in each case. The PLD induction in experiment [4] is -0.933% [at 7.66 µM].
